# Columns and labels:
# Test in all cases: yeast three-hybrid, YBZ-1, SC-Leu-His + 0.5 mM 3-AT, 4 days
# Conditions in all cases: tags: N-Gal4 AD-HA kept; label: inside an RPR1-promoter hybrid RNA with tandem MS2 sites; ssRNA
# PUM1 PUF domain R2-GWW = PUM1 PUF domain R2-GWW (Homo sapiens, UniProt Q14671 828-1176, N899G;Y900W;Q903W)
# Summary of the method: (§1)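 Pumilio-1 PUF domain libraries, randomized at the three base-contacting residues of each repeat, were co-expressed with matching RNA elements from a centromeric plasmid in strain YBZ-1, which carries a LexA–MS2 coat fusion and a HIS3 reporter. Transformants grew for four days on SC-Leu (input) or on SC-Leu-His + 0.5 mM 3-AT (selection), and the repeat regions were PCR-amplified and Illumina-sequenced. The interaction score is the log change in variant frequency from input to selection. That logarithm is base 2, with a pseudocount of 1 where a variant was absent.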
# PUM1 PUF domain R2-PVM = PUM1 PUF domain R2-PVM (Homo sapiens, UniProt Q14671 828-1176, N899P;Y900V;Q903M)
# Summary of the method: as §1
# PUM1 PUF domain R1-GKR = PUM1 PUF domain R1-GKR (Homo sapiens, UniProt Q14671 828-1176, S863G;R864K;Q867R)
# Summary of the method: as §1
# PUM1 PUF domain R1-KDT = PUM1 PUF domain R1-KDT (Homo sapiens, UniProt Q14671 828-1176, S863K;R864D;Q867T)
# Summary of the method: as §1
# PUM1 PUF domain R1-MRR = PUM1 PUF domain R1-MRR (Homo sapiens, UniProt Q14671 828-1176, S863M;Q867R)
# Summary of the method: as §1
# PUM1 PUF domain R1-RIE = PUM1 PUF domain R1-RIE (Homo sapiens, UniProt Q14671 828-1176, S863R;R864I;Q867E)
# Summary of the method: as §1
# PUM1 PUF domain R5-GRR = PUM1 PUF domain R5-GRR (Homo sapiens, UniProt Q14671 828-1176, C1007G;Q1011R)
# Summary of the method: as §1
# PUM1 PUF domain R5-PFL = PUM1 PUF domain R5-PFL (Homo sapiens, UniProt Q14671 828-1176, C1007P;R1008F;Q1011L)
# Summary of the method: as §1
# PUM1 PUF domain R5-WHS = PUM1 PUF domain R5-WHS (Homo sapiens, UniProt Q14671 828-1176, C1007W;R1008H;Q1011S)
# Summary of the method: as §1
# PUM1 PUF domain R3-FFV = PUM1 PUF domain R3-FFV (Homo sapiens, UniProt Q14671 828-1176, C935F;R936F;Q939V)
# Summary of the method: as §1
# PUM1 PUF domain R5-TVD = PUM1 PUF domain R5-TVD (Homo sapiens, UniProt Q14671 828-1176, C1007T;R1008V;Q1011D)
# Summary of the method: as §1
# PUM1 PUF domain R4-QWP = PUM1 PUF domain R4-QWP (Homo sapiens, UniProt Q14671 828-1176, N971Q;H972W;Q975P)
# Summary of the method: as §1
# PUM1 PUF domain R4-GRS = PUM1 PUF domain R4-GRS (Homo sapiens, UniProt Q14671 828-1176, N971G;H972R;Q975S)
# Summary of the method: as §1
# PUM1 PUF domain R3-VRD = PUM1 PUF domain R3-VRD (Homo sapiens, UniProt Q14671 828-1176, C935V;Q939D)
# Summary of the method: as §1
# PUM1 PUF domain R8-KYW = PUM1 PUF domain R8-KYW (Homo sapiens, UniProt Q14671 828-1176, N1122K;Q1126W)
# Summary of the method: as §1
# PUM1 PUF domain R2-VYE = PUM1 PUF domain R2-VYE (Homo sapiens, UniProt Q14671 828-1176, N899V;Q903E)
# Summary of the method: as §1
# PUM1 PUF domain R4-GRR = PUM1 PUF domain R4-GRR (Homo sapiens, UniProt Q14671 828-1176, N971G;H972R;Q975R)
# Summary of the method: as §1
# PUM1 PUF domain R4-SFR = PUM1 PUF domain R4-SFR (Homo sapiens, UniProt Q14671 828-1176, N971S;H972F;Q975R)
# Summary of the method: as §1
# PUM1 PUF domain R5-SAC = PUM1 PUF domain R5-SAC (Homo sapiens, UniProt Q14671 828-1176, C1007S;R1008A;Q1011C)
# Summary of the method: as §1
# PUM1 PUF domain R6-VYN = biological target: T1, PUM1 PUF domain R6-VYN (Homo sapiens, UniProt Q14671 828-1176, N1043V;Q1047N)
# T1 sequence: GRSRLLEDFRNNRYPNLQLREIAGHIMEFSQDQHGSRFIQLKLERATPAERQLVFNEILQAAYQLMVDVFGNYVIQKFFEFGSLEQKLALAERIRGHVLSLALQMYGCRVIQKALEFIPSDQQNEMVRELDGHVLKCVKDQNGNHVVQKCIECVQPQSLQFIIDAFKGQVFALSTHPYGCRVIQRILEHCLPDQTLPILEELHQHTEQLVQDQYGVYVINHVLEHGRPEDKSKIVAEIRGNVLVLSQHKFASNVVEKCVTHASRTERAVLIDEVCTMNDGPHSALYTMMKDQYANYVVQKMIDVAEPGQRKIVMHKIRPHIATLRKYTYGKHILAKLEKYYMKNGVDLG
# Summary of the method: as §1
sequence,measurement,setting,value
GGCUAGAACUAGUGGAUCCCCCGGCGCCCGGCGGCUCGAGCCCGGGUAAGUGUAAAGAGUCUGCAUGCCGCCGGGCGCCAUGCCUGCAGGUCGACUCUAGAAAACAUG,binding signal,PUM1 PUF domain R2-GWW,0.92 log2 enrichment (interaction score)
same,binding signal,PUM1 PUF domain R2-PVM,2.58 log2 enrichment (interaction score)
GGCUAGAACUAGUGGAUCCCCCGGCGCCCGGCGGCUCGAGCCCGGGUAAGUGUAAAUUGUCUGCAUGCCGCCGGGCGCCAUGCCUGCAGGUCGACUCUAGAAAACAUG,binding signal,PUM1 PUF domain R1-GKR,3.4 log2 enrichment (interaction score)
same,binding signal,PUM1 PUF domain R1-KDT,5.43 log2 enrichment (interaction score)
same,binding signal,PUM1 PUF domain R1-MRR,5.53 log2 enrichment (interaction score)
same,binding signal,PUM1 PUF domain R1-RIE,2.99 log2 enrichment (interaction score)
GGCUAGAACUAGUGGAUCCCCCGGCGCCCGGCGGCUCGAGCCCGGGUAAGUGUUAAUAGUCUGCAUGCCGCCGGGCGCCAUGCCUGCAGGUCGACUCUAGAAAACAUG,binding signal,PUM1 PUF domain R5-GRR,0.43 log2 enrichment (interaction score)
same,binding signal,PUM1 PUF domain R5-PFL,4.31 log2 enrichment (interaction score)
same,binding signal,PUM1 PUF domain R5-WHS,4.68 log2 enrichment (interaction score)
GGCUAGAACUAGUGGAUCCCCCGGCGCCCGGCGGCUCGAGCCCGGGUAAGUGUAAAUCGUCUGCAUGCCGCCGGGCGCCAUGCCUGCAGGUCGACUCUAGAAAACAUG,binding signal,PUM1 PUF domain R1-GKR,3.4 log2 enrichment (interaction score)
same,binding signal,PUM1 PUF domain R1-KDT,0.73 log2 enrichment (interaction score)
same,binding signal,PUM1 PUF domain R1-MRR,2.6 log2 enrichment (interaction score)
GGCUAGAACUAGUGGAUCCCCCGGCGCCCGGCGGCUCGAGCCCGGGUAAGUGUAAGUAGUCUGCAUGCCGCCGGGCGCCAUGCCUGCAGGUCGACUCUAGAAAACAUG,binding signal,PUM1 PUF domain R3-FFV,6.72 log2 enrichment (interaction score)
GGCUAGAACUAGUGGAUCCCCCGGCGCCCGGCGGCUCGAGCCCGGGUAAGUGUAAUUAGUCUGCAUGCCGCCGGGCGCCAUGCCUGCAGGUCGACUCUAGAAAACAUG,binding signal,PUM1 PUF domain R3-FFV,1.62 log2 enrichment (interaction score)
GGCUAGAACUAGUGGAUCCCCCGGCGCCCGGCGGCUCGAGCCCGGGUAAGUGUCAAUAGUCUGCAUGCCGCCGGGCGCCAUGCCUGCAGGUCGACUCUAGAAAACAUG,binding signal,PUM1 PUF domain R5-GRR,5.4 log2 enrichment (interaction score)
same,binding signal,PUM1 PUF domain R5-TVD,3.26 log2 enrichment (interaction score)
GGCUAGAACUAGUGGAUCCCCCGGCGCCCGGCGGCUCGAGCCCGGGUAAGUGUAUAUAGUCUGCAUGCCGCCGGGCGCCAUGCCUGCAGGUCGACUCUAGAAAACAUG,binding signal,PUM1 PUF domain R4-QWP,5.65 log2 enrichment (interaction score)
same,binding signal,PUM1 PUF domain R4-GRS,2.08 log2 enrichment (interaction score)
GGCUAGAACUAGUGGAUCCCCCGGCGCCCGGCGGCUCGAGCCCGGGUAAGUGUAAAUAGUCUGCAUGCCGCCGGGCGCCAUGCCUGCAGGUCGACUCUAGAAAACAUG,binding signal,PUM1 PUF domain R5-GRR,0.47 log2 enrichment (interaction score)
same,binding signal,PUM1 PUF domain R3-VRD,4.68 log2 enrichment (interaction score)
same,binding signal,PUM1 PUF domain R8-KYW,5.55 log2 enrichment (interaction score)
same,binding signal,PUM1 PUF domain R4-GRS,4.09 log2 enrichment (interaction score)
same,binding signal,PUM1 PUF domain R5-WHS,1.16 log2 enrichment (interaction score)
same,binding signal,PUM1 PUF domain R5-TVD,0.28 log2 enrichment (interaction score)
GGCUAGAACUAGUGGAUCCCCCGGCGCCCGGCGGCUCGAGCCCGGGUAAGUGUAAAAAGUCUGCAUGCCGCCGGGCGCCAUGCCUGCAGGUCGACUCUAGAAAACAUG,binding signal,PUM1 PUF domain R2-GWW,4.69 log2 enrichment (interaction score)
same,binding signal,PUM1 PUF domain R2-VYE,2.23 log2 enrichment (interaction score)
GGCUAGAACUAGUGGAUCCCCCGGCGCCCGGCGGCUCGAGCCCGGGUAAGUGUACAUAGUCUGCAUGCCGCCGGGCGCCAUGCCUGCAGGUCGACUCUAGAAAACAUG,binding signal,PUM1 PUF domain R4-GRR,2.98 log2 enrichment (interaction score)
same,binding signal,PUM1 PUF domain R4-SFR,4.24 log2 enrichment (interaction score)
GGCUAGAACUAGUGGAUCCCCCGGCGCCCGGCGGCUCGAGCCCGGGUAAGUGUGAAUAGUCUGCAUGCCGCCGGGCGCCAUGCCUGCAGGUCGACUCUAGAAAACAUG,binding signal,PUM1 PUF domain R5-SAC,3.04 log2 enrichment (interaction score)
GGCUAGAACUAGUGGAUCCCCCGGCGCCCGGCGGCUCGAGCCCGGGUAAGUGAAAAUAGUCUGCAUGCCGCCGGGCGCCAUGCCUGCAGGUCGACUCUAGAAAACAUG,binding signal,PUM1 PUF domain R6-VYN,6.4 log2 enrichment (interaction score)

# From publication PMC8384837, “Expanding the binding specificity for RNA recognition by a PUF domain”
